This is an account of results in the supplement of paper PMC9262897, “Low-cost anti-mycobacterial drug discovery using engineered E. coli” (Nature Communications, 2022).

Counter-ions that a name gives are not always drawn. ± gives the standard deviation of the averaged measurements.

For one assay, the system named is E. coli TESEC Mtb DapB. The assay can be described thus: growth (OD600 after 10 h); higher = more growth (less inhibition). The note with it: arabinose induction (level): High; compound 0.1 mM; raw OD600 reference: median of DMSO wells […], cell-free background 0.041. The procedure:
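TESEC E. coli strains in which the native enzyme is deleted and replaced by arabinose-inducible Mtb Asd, DapB, CysH or TrpD, each grown in its selective medium. Strains were screened against the Prestwick library at 0.1 mM and 1% DMSO in 384-well format at low and high arabinose induction. Growth is read as OD600 after 10 h in triplicate.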
Turning to `NC[C@@H]1O[C@@H](O[C@H]2[C@H](O)[C@@H](O[C@H]3O[C@H](CO)[C@@H](O)[C@H](N)[C@H]3O)[C@H](N)C[C@@H]2N)[C@@H](O)[C@H](O)[C@H]1O` [Kanamycin A sulfate], the growth came to 0.202 ± 0.0057.
The same measure, in the same setting: with `CC(C)[N+](C)(CCOC(=O)C1c2ccccc2Oc2ccccc21)C(C)C` [Propantheline bromide] the figure was 0.156 ± 0.011; with `CCN(CC)Cc1cc(Nc2ccnc3cc(Cl)ccc23)ccc1O` [Amodiaquin dihydrochloride dihydrate], 0.209 ± 0.017.
The compound `Cc1[nH]c(=O)c(C#N)cc1-c1ccncc1` [Milrinone] yielded a growth of 0.212 ± 0.0044.
Same read-out and setting: with `CN(C)CCCN1c2ccccc2Sc2ccc(C(F)(F)F)cc21` [Triflupromazine hydrochloride] the figure was 0.0483 ± 0.00081.
Still for that read-out and setting: the figure for `Nc1nc2[nH]cc(CCc3ccc(C(=O)N[C@@H](CCC(=O)O)C(=O)O)cc3)c2c(=O)[nH]1` [Pemetrexed disodium] is 0.19 ± 0.019; for `C=C1/C(=C\C=C2/CCC[C@]3(C)[C@@H]([C@H](C)/C=C/[C@@H](O)C4CC4)CC[C@@H]23)C[C@@H](O)C[C@@H]1O` [Calcipotriene] it is 0.158 ± 0.078.
The same measure, in the same setting: the figure for `CCN1CCCC1CNC(=O)c1cc(S(N)(=O)=O)ccc1OC` (stereo not given) [Sulpiride] is 0.221 ± 0.037; for `CN1CCN(c2c(F)cc3c(=O)c(C(=O)O)cn(CCF)c3c2F)CC1` [Fleroxacin] it is 0.0682 ± 0.001.
In turn, `CN(C)C(=O)C(CCN1CCC(O)(c2ccc(Cl)cc2)CC1)(c1ccccc1)c1ccccc1` [Loperamide hydrochloride] returned a growth of 0.0489 ± 0.00058.
The same measure, in the same setting: the figure for `NC[C@H]1O[C@H](O[C@H]2[C@H](O)[C@@H](O[C@H]3O[C@H](CO)[C@@H](O)[C@H](N)[C@H]3O)[C@H](N)C[C@@H]2N)[C@H](N)C[C@@H]1O` [Tobramycin] is 0.04757 ± 0.0004.
Still for that read-out and setting: the figure for `Clc1ccc(CO/N=C(\Cn2ccnc2)c2ccc(Cl)cc2Cl)c(Cl)c1` [Oxiconazole Nitrate] is 0.0621 ± 0.0016; for `Cc1c(OCC(F)(F)F)ccnc1C[S+]([O-])c1nc2ccccc2[nH]1` (stereo not given) [Lansoprazole] it is 0.175 ± 0.0097.
Same read-out and setting: the figure for `C[C@H](CCC(=O)O)[C@H]1CC[C@H]2[C@@H]3[C@H](O)C[C@@H]4C[C@H](O)CC[C@]4(C)[C@H]3CC[C@]12C` [Chenodiol] is 0.168 ± 0.026.
With `CC(=O)NC[C@H]1CN(c2ccc(N3CCOCC3)c(F)c2)C(=O)O1` [Linezolid], the growth turned out to be 0.0899 ± 0.0032.
Still for that read-out and setting: the figure for `O=C1c2cccc3c2[C@H](CCC3)CN1[C@@H]1CN2CCC1CC2` [Palonosetron hydrochloride] is 0.198 ± 0.0067; for `N[C@@H](Cc1ccc(O)c(O)c1)C(=O)O` [Levodopa] it is 0.195 ± 0.0078.
In the case of `COc1ccc(CCN(C)CCCC(C#N)(c2ccc(OC)c(OC)c2)C(C)C)cc1OC` (stereo not given) [Verapamil hydrochloride], the growth is 0.177 ± 0.017.
Compound `CC1Cc2ccccc2N1NC(=O)c1ccc(Cl)c(S(N)(=O)=O)c1` (stereo not given) [Indapamide] displayed a growth of 0.208 ± 0.016.
Still for that read-out and setting: with `C[C@H]1C[C@@H]2[C@H]([C@@H](O)C[C@@]3(C)[C@H]2CC[C@]3(O)C(=O)CO)[C@@]2(C)C=CC(=O)C=C12` [Methylprednisolone, 6-alpha] the figure was 0.175 ± 0.0055.

Staying with this assay, now noted: arabinose induction (level): Low; compound 0.1 mM; raw OD600 reference: median of DMSO wells 0.227, cell-free background 0.041.
In the case of `NC[C@@H]1O[C@@H](O[C@H]2[C@H](O)[C@@H](O[C@H]3O[C@H](CO)[C@@H](O)[C@H](N)[C@H]3O)[C@H](N)C[C@@H]2N)[C@@H](O)[C@H](O)[C@H]1O` [Kanamycin A sulfate], the growth was 0.28 ± 0.056.
Same read-out and setting: with `CC(C)[N+](C)(CCOC(=O)C1c2ccccc2Oc2ccccc21)C(C)C` [Propantheline bromide] the figure was 0.17 ± 0.0089; with `CCN(CC)Cc1cc(Nc2ccnc3cc(Cl)ccc23)ccc1O` [Amodiaquin dihydrochloride dihydrate], 0.28 ± 0.06; with `Cc1[nH]c(=O)c(C#N)cc1-c1ccncc1` [Milrinone], 0.236 ± 0.014.
On the same count and under the same terms, with `CN(C)CCCN1c2ccccc2Sc2ccc(C(F)(F)F)cc21` [Triflupromazine hydrochloride] the figure was 0.211 ± 0.15; with `Nc1nc2[nH]cc(CCc3ccc(C(=O)N[C@@H](CCC(=O)O)C(=O)O)cc3)c2c(=O)[nH]1` [Pemetrexed disodium], 0.231 ± 0.013.
Still for that read-out and setting: the figure for `C=C1/C(=C\C=C2/CCC[C@]3(C)[C@@H]([C@H](C)/C=C/[C@@H](O)C4CC4)CC[C@@H]23)C[C@@H](O)C[C@@H]1O` [Calcipotriene] is 0.0652 ± 0.0025.
For the compound `CCN1CCCC1CNC(=O)c1cc(S(N)(=O)=O)ccc1OC` (stereo not given) [Sulpiride], the growth was found to be 0.253 ± 0.024.
As to `CN1CCN(c2c(F)cc3c(=O)c(C(=O)O)cn(CCF)c3c2F)CC1` [Fleroxacin], the growth was found to be 0.0599 ± 0.003.
The compound `CN(C)C(=O)C(CCN1CCC(O)(c2ccc(Cl)cc2)CC1)(c1ccccc1)c1ccccc1` [Loperamide hydrochloride] came in with a growth of 0.0571 ± 0.017.
On to `NC[C@H]1O[C@H](O[C@H]2[C@H](O)[C@@H](O[C@H]3O[C@H](CO)[C@@H](O)[C@H](N)[C@H]3O)[C@H](N)C[C@@H]2N)[C@H](N)C[C@@H]1O` [Tobramycin], for which the growth came to 0.0491 ± 0.0037.
Same read-out and setting: the figure for `Clc1ccc(CO/N=C(\Cn2ccnc2)c2ccc(Cl)cc2Cl)c(Cl)c1` [Oxiconazole Nitrate] is 0.0618 ± 0.0051; for `Cc1c(OCC(F)(F)F)ccnc1C[S+]([O-])c1nc2ccccc2[nH]1` (stereo not given) [Lansoprazole] it is 0.203 ± 0.02; for `C[C@H](CCC(=O)O)[C@H]1CC[C@H]2[C@@H]3[C@H](O)C[C@@H]4C[C@H](O)CC[C@]4(C)[C@H]3CC[C@]12C` [Chenodiol] it is 0.179 ± 0.0059.
In turn, `CC(=O)NC[C@H]1CN(c2ccc(N3CCOCC3)c(F)c2)C(=O)O1` [Linezolid] returned a growth of 0.0871 ± 0.0054.
Consider `O=C1c2cccc3c2[C@H](CCC3)CN1[C@@H]1CN2CCC1CC2` [Palonosetron hydrochloride], for which the growth was 0.235 ± 0.02.
With `N[C@@H](Cc1ccc(O)c(O)c1)C(=O)O` [Levodopa], the growth came to 0.209 ± 0.013.
In turn, `COc1ccc(CCN(C)CCCC(C#N)(c2ccc(OC)c(OC)c2)C(C)C)cc1OC` (stereo not given) [Verapamil hydrochloride] returned a growth of 0.248 ± 0.044.
Same read-out and setting: with `CC1Cc2ccccc2N1NC(=O)c1ccc(Cl)c(S(N)(=O)=O)c1` (stereo not given) [Indapamide] the figure was 0.216 ± 0.021; with `C[C@H]1C[C@@H]2[C@H]([C@@H](O)C[C@@]3(C)[C@H]2CC[C@]3(O)C(=O)CO)[C@@]2(C)C=CC(=O)C=C12` [Methylprednisolone, 6-alpha], 0.213 ± 0.023.
